# Screening results: PubChem BioAssay, National Center for Advancing Translational Sciences (NCATS)
# An excerpt weighted towards active compounds, which were near 12% of everything screened.
# SARS PLpro yeast: inhibitors of SARS-CoV papain-like protease in yeast | 330,000 compounds, 0.19% hits | AID 485353 | Potency, µM (doses to about 32.9 µM), for inactives: at the highest dose activity, positive = growth rescue, usual class: activators | S. cerevisiae expressing SARS-CoV PLpro, growth rescue; calls by dose curve; further: 0% is about no effect; nearly all actives have a fitted effect of over 55% in size
# Pf growth 48h: P. falciparum growth inhibition at 48 hours (one generation) | Potency, µM (highest dose often 28.7 µM), for inactives: at the top dose activity change, negative = inhibition, hits mostly inhibitors | P. falciparum luciferase growth in erythrocytes, 48 h | AID 504832 | 310,000 compounds, 5.9% hits; further: on the % scale 0 is the no-effect control and ±100 the full control effect
#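 Parasite viability was followed by luminescence of a genomically integrated firefly luciferase. Cultures held 0.1% parasitemia at 2% hematocrit (final), incubated under 5% CO2 at 37 C.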
# Pf growth 96h: P. falciparum growth inhibition at 96 hour, primary screen for plastid delayed-death inhibitors; P. falciparum luciferase reporter growth, 96 h; Potency, µM (titrated, usually from 28.7 µM), inactives show at the highest dose activity change, negative = inhibition, actives largely listed as inhibitors; 320,000 compounds, 6.9% hits; further: on the % scale 0 is the no-effect control and ±100 the full control effect
#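 Erythrocytes infected with luciferase-expressing P. falciparum were dispensed at 2% hematocrit and 0.05% parasitemia (final), then incubated with compounds 96 hours at 37 C in 5% CO2. Luminescence after detection reagent addition reported growth.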
# Sm TGR block: S. mansoni TGR enzyme inhibition; Q962Y6; purified TGR, DTNB reduction, TNB absorbance 405 nm; Potency, µM (doses to about 114 µM), for the others: top-dose activity change, negative = inhibition, actives largely listed as inhibitors; 360,000 compounds, 3% hits; AID 485364; further: on the % scale 0 is the no-effect control and ±100 the full control effect; nearly all actives have a fitted effect of over 60% in size
#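 Kinetic colorimetric format: TGR-catalysed, NADPH-driven DTNB reduction monitored via TNB absorbance. Enzyme dispensed at 20 nM; compound exposure 15 min at room temperature before reaction start.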
# AmpC no deterg: AmpC beta-lactamase inhibition without detergent. AmpC nitrocefin hydrolysis, absorbance 480 nm, 0.0001% Triton. 330,000 compounds, 0.52% hits. Potency, µM (series often up to 57.1 µM), for inactives: at the highest dose activity change, negative = inhibition, hits mostly inhibitors;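 further: plate controls were no compound for no effect and no enzyme for full effect; nearly all actives have a fitted effect of over 20% in size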
# Target sequence (P00811 whole entry, looked up): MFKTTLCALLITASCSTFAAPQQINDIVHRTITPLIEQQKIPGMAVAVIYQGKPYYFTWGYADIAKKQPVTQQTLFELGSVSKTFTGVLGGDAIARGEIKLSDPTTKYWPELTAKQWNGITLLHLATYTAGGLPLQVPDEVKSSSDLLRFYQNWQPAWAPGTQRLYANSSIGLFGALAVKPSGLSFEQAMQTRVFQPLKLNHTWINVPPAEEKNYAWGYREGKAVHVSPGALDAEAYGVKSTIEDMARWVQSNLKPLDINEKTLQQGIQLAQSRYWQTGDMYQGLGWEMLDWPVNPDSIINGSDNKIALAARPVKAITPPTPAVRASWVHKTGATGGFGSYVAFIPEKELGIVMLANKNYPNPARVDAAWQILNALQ
#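 AmpC (5.3 nM in the dispensed reagent) in 20 mM phosphate pH 7.0 with 0.01% (detergent screen) or 0.0001% Triton X-100 was preincubated with compounds for 15 min at room temperature. Nitrocefin was then added from an 800 uM solution, and hydrolysis was followed at 480 nm.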
# AmpC detergent: AmpC beta-lactamase inhibition with detergent present; Potency, µM (doses to about 114 µM), inactives show top-dose activity change, negative = inhibition, actives largely listed as inhibitors; P00811; AmpC hydrolysis of nitrocefin, absorbance 480 nm, 0.01% Triton; AID 485294; 370,000 compounds, 0.041% hits;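 further: 0% = no-compound wells and -100% = no-enzyme wells; nearly all actives have a fitted effect of over 25% in size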
#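 20 mM phosphate pH 7.0 + 0.01% (detergent screen) or 0.0001% Triton X-100; 5.3 nM AmpC reagent; cpd preinc 15 min RT; nitrocefin (800 uM stock) to start; A480 q20 s × 4 min; Activity was normalised to no-enzyme and no-compound control wells.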
# * = called active by the depositor; ? = inconclusive; · = no result shown. Unless noted, the call rests on the fitted dose curve; in most records, active means well fitted curve in the direction sought with a large enough effect; inconclusive means small, poorly fitted or top-dose-only effect, or another doubt; inactive means no such curve, though single readings can be large; an effect the other way counts as inactive or inconclusive. Potency means the concentration at half of the fitted maximal effect.
SMILES,SARS PLpro yeast,Pf growth 48h,Pf growth 96h,Sm TGR block,AmpC no deterg,AmpC detergent
CCOC(=O)C1CCCN(CCCc2ccccc2)C1 (stereo not given),-1%,-29%,3.3µM*,-42%,-16%,?
Cc1ccc(C(=O)N2CCN(c3ccccc3O)CC2)cc1S(=O)(=O)N1CCCCC1,-25%,13µM*,-103%,-4%,56%,-1%
Cc1ccc(-n2nc3c(c2NC(=O)/C=C\c2ccc4c(c2)OCO4)CSC3)c(C)c1,10%,?,13µM*,-14%,-52%,-15%
CC(NC(=O)c1cc(S(=O)(=O)N2CCOCC2)ccc1F)c1ccc(-n2ccnc2)cc1 (stereo not given),-5%,-22%,9.3µM*,6%,31%,-3%
CCCC(=O)N(Cc1cc2ccccc2[nH]c1=O)c1ccccc1OC,5%,·,·,4%,-7%,-1%
Cc1nc(SCC(=O)Nc2cc(S(=O)(=O)N3CCOCC3)ccc2Cl)nc(C)c1C,7%,?,15µM*,-1%,121%,6%
C[C@@H](CC#N)CN1CC[C@H](C(C)(C)C)CCC1=O,·,23%,55%,-1%,2%,-11%
Cc1cccc(N(CC(=O)NCCSCc2ccccc2)S(C)(=O)=O)c1C,0%,-11%,-34%,7%,31%,?
Cc1cc(O)cc(C)c1Cl,·,15µM*,8.5µM*,·,·,·
COc1ccc(-n2c(Cc3cccn3C)nnc2SCC(=O)Nc2cc(Cl)ccc2OC)cc1,9%,10µM*,?,-16%,157%,-1%
CCOc1ccc(CNC(=O)C2CCN(C(=O)N3CC(CC)Oc4ccccc43)CC2)cc1 (stereo not given),·,·,·,1%,·,-8%
Cc1cccc2sc(N(Cc3cccnc3)C(=O)Cc3ccccc3)nc12,·,·,·,1%,·,-7%
O=[N+]([O-])c1nn(-c2ccccc2)n(O)c1=NCCc1ccccc1,-65%,4.1µM*,-6%,-9%,-5%,-5%
CC(c1nnc(SCC(=O)Nc2cc([N+](=O)[O-])ccc2F)n1Cc1ccccc1)N(C)C (stereo not given),-3%,8.3µM*,5.2µM*,-9%,45%,-11%
COc1cc(OC)c(-c2nn3c(-c4ccco4)nnc3s2)cc1OC,-3%,10µM*,8%,11µM*,163%,-7%
CC(C)(c1ccccc1)c1ccc(OCC(O)CN2CCCC2)cc1 (stereo not given),-3%,13µM*,-31%,7%,60%,-11%
Cc1cccc(N2CCN(S(=O)(=O)c3c(C)[nH]c(C)c3C(=O)N3CCCCC3)CC2)c1C,3%,9.3µM*,?,-2%,151%,11%
COC(=O)C1=C(C)OC(N)=C(C#N)C1c1ccco1 (stereo not given),13%,-16%,?,-29%,-7%,1%
CCCCN(C)CCCNC(=O)C1CCC(CNS(=O)(=O)c2c(C)cc(C)cc2C)CC1 (stereo not given),-1%,?,0%,-19%,134%,-6%
Cc1ccc(S(=O)(=O)N2CCC(=O)N(C(COC(=O)Nc3ccccc3)Cc3ccccc3)CC2)cc1 (stereo not given),5%,?,15µM*,-8%,-16%,?
CCCNC(=O)C1CCN(S(=O)(=O)c2ccc3c(c2)OCCO3)CC1,0%,?,-17%,-3%,-13%,?
CC(C)=CCN1CCN(Cc2cn[nH]c2C2CCCCC2)CC1CCO (stereo not given),1%,-6%,?,13%,1%,11%
CN(C)c1cc[n+](/C(C(=S)Nc2ccc(SC(F)F)cc2)=C(/[O-])c2ccccc2)cc1,-6%,4.7µM*,2.1µM*,48%,-3%,-19%
O=C(Nc1cc(=O)[nH]c2nc(-c3ccccc3)nn12)c1ccc(Cl)cc1,2%,-5%,-3%,13%,-31%,-3%
COc1ccc(C)cc1NC(=O)CN(Cc1nnc(-c2ccc(Cl)cc2)o1)C1CCCC1,-10%,10µM*,?,-9%,33%,-8%
O=C(O)c1cccc([N+](=O)[O-])c1C(=O)Nc1ccc2ccccc2c1,-4%,30%,8%,-4%,-33%,-14%
Oc1ccc(N=Nc2ccc(Br)cc2)c(O)c1,-7%,?,1.9µM*,-9%,-43%,-9%
